Tests used:
Assay in all cases: DAPPL (digital affinity profiling via proximity ligation, sequencing); 10 mM Tris-HCl pH 7.5, 50 mM NaCl, 1 mM DTT, 4% glycerol, room temperature, 30 min; GST-TFs on glutathione beads, 16-mer random dsDNA library, 0.1% formaldehyde crosslink after washing; high values mean tight binding
Settings in all cases: protein: recombinant; tags: N-terminal GST; dsDNA, one strand shown
[1] = target: T1, FLI1 (Homo sapiens, UniProt Q01543 1-452)
T1 sequence: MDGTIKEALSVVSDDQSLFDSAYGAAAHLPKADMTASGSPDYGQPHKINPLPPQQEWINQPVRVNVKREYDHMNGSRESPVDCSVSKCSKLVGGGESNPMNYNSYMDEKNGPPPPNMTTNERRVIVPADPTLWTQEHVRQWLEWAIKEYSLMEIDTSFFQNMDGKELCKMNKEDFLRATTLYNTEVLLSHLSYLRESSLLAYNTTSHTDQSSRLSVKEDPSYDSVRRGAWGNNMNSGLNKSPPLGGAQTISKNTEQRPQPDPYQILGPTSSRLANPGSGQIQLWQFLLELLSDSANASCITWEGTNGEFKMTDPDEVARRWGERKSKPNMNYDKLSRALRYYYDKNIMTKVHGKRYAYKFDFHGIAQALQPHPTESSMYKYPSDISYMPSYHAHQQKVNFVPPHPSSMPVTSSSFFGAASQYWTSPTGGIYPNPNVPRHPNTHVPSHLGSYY
Outline: (§1)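 Binding signal is defined as a hexamer's read frequency for one factor over its frequency for the tag-only sample. To obtain reads, GST-fused human transcription factors were expressed in yeast, captured on glutathione beads, barcoded with DNA and pooled with that sample. Pools met 200 nmole of a 16-mer random double-stranded DNA library in Tris/NaCl/DTT/glycerol buffer for 30 min at room temperature before washing, 0.1% formaldehyde crosslinking, proximity ligation (BsaI/T4 ligase, 1 h, 37 °C), PCR and Illumina NextSeq500 sequencing.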

[2] = target: T2, ELK1 (Homo sapiens, UniProt P19419 1-428)
T2 sequence: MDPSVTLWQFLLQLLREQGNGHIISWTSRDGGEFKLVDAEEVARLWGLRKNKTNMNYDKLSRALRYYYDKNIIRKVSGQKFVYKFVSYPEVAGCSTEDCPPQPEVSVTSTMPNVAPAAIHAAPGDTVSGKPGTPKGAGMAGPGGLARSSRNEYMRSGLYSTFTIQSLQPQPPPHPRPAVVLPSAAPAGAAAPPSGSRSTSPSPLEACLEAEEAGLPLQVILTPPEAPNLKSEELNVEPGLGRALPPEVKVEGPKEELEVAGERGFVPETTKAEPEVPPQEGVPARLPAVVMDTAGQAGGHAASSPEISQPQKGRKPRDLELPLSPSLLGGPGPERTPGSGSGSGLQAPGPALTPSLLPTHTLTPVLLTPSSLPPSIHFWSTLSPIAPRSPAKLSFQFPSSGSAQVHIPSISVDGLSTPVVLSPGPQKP
Outline: as §1

[3] = target: T3, GABPA (Homo sapiens, UniProt Q06546 1-454)
T3 sequence: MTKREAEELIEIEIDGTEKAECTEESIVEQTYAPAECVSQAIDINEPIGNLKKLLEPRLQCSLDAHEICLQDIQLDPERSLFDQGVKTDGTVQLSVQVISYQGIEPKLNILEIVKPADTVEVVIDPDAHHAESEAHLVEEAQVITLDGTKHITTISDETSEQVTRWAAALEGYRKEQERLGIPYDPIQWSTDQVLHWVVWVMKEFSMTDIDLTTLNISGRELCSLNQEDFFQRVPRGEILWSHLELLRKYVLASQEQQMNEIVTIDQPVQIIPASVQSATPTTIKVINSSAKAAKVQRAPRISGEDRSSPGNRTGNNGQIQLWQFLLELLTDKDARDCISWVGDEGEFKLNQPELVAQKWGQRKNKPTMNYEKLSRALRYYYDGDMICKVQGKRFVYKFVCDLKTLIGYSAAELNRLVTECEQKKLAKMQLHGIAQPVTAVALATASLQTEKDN
Outline: as §1

[4] = target: ELF1 (Homo sapiens, UniProt P32519 1-619)
Outline: as §1

[5] = target: T4, EHF (Homo sapiens, UniProt Q9NZC4 1-300)
T4 sequence: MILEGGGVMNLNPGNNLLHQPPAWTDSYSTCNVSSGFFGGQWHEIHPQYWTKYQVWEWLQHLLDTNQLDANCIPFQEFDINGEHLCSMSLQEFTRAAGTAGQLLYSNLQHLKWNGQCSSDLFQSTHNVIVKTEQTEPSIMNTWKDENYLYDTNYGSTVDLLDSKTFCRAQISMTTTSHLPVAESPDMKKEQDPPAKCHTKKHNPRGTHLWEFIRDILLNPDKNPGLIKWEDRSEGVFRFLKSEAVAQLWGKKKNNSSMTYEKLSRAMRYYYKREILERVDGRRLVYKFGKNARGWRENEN
Outline: as §1

[6] = target: SPI1 (Homo sapiens, UniProt P17947 1-270)
Outline: as §1

[7] = target: T5, ELK3 (Homo sapiens, UniProt P41970 1-407)
T5 sequence: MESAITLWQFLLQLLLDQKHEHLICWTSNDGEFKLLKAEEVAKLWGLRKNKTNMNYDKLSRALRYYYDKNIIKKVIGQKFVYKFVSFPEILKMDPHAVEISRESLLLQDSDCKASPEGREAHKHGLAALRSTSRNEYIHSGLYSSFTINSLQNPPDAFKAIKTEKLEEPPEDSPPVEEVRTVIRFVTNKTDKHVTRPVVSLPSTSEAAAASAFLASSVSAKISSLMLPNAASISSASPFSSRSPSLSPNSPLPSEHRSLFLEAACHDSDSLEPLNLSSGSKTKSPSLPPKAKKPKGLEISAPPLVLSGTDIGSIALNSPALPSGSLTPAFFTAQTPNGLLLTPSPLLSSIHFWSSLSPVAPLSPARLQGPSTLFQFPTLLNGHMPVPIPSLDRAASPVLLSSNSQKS
Outline: as §1

[8] = target: T6, FEV (Homo sapiens, UniProt Q99581 1-238)
T6 sequence: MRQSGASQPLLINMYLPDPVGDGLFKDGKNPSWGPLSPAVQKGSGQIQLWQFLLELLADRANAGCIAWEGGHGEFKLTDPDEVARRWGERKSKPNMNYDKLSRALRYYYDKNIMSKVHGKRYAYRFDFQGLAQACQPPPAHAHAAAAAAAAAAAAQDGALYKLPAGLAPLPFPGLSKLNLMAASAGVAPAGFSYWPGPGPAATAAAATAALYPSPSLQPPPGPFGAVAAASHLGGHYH
Outline: as §1

[9] = target: ETV5 (Homo sapiens, UniProt P41161 1-510)
Outline: as §1

[10] = target: T7, SPIC (Homo sapiens, UniProt Q8N5J4 1-248)
T7 sequence: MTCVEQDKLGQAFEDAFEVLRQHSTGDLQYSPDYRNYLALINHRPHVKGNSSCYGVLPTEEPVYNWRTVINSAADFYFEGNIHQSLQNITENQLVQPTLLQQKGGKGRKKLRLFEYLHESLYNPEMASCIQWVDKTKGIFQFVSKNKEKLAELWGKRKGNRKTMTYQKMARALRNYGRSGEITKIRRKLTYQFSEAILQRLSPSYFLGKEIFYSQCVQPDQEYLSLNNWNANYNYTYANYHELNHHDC
Outline: as §1

[11] = target: ETV1 (Homo sapiens, UniProt P50549 1-477)
Outline: as §1

[12] = target: T8, ETV3L (Homo sapiens, UniProt Q6ZN32 1-361)
T8 sequence: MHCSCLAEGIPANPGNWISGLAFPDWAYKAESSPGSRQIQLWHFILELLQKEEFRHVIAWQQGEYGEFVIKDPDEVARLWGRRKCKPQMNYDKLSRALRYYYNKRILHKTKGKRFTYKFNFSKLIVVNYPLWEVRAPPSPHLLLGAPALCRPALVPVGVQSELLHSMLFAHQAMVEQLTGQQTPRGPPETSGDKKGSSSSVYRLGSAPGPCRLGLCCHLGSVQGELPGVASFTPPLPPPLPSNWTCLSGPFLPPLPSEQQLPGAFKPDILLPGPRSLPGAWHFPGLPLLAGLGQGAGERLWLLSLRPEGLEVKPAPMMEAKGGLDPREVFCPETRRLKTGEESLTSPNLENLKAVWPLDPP
Outline: as §1

[13] = target: T9, SPDEF (Homo sapiens, UniProt O95238 1-335)
T9 sequence: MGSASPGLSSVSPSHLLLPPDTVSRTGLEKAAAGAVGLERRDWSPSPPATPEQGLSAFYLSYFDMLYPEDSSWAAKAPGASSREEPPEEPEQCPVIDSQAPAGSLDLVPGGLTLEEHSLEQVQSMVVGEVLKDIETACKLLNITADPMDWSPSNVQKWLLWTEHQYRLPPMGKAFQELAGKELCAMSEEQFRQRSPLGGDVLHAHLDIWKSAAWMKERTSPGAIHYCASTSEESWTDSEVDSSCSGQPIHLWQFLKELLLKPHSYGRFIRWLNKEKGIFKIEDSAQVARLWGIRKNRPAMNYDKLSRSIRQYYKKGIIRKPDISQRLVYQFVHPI
Outline: as §1

[14] = target: T10, ETV3 (Homo sapiens, UniProt P41162-2 1-143)
T10 sequence: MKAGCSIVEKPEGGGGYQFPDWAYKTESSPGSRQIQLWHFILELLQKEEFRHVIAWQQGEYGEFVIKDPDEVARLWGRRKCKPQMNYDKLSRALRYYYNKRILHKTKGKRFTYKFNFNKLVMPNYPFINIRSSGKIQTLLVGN
Outline: as §1

[15] = target: ETV6 (Homo sapiens, UniProt P41212 1-452)
Outline: as §1

[16] = target: T11, ERG (Homo sapiens, UniProt P11308 1-479)
T11 sequence: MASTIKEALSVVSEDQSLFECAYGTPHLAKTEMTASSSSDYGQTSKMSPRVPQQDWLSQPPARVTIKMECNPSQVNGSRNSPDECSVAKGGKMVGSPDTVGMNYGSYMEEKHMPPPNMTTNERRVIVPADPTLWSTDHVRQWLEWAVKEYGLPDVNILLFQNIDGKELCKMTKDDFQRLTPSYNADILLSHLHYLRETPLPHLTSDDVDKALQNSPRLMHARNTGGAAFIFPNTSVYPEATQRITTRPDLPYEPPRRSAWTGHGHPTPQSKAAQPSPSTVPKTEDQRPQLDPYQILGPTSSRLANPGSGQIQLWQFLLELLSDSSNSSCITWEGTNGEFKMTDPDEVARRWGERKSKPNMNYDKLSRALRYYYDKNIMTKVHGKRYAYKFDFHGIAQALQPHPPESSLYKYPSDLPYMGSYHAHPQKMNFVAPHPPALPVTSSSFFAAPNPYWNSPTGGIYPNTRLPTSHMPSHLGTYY
Outline: as §1

[17] = target: T12, ETS2 (Homo sapiens, UniProt P15036 1-469)
T12 sequence: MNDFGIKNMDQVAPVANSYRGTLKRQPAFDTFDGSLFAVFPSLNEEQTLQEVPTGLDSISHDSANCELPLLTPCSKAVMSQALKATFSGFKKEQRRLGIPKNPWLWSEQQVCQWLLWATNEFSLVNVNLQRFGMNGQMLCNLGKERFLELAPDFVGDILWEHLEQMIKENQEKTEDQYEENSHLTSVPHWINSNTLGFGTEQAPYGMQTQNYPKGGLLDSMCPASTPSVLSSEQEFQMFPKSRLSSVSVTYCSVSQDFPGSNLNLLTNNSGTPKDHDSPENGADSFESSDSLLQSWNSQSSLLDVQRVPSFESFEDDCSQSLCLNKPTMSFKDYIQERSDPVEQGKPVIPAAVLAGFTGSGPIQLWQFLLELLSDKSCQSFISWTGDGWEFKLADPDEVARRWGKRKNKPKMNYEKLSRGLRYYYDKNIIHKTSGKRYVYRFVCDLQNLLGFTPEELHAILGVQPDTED
Outline: as §1

Sequence of ELF1 (P32519 whole entry): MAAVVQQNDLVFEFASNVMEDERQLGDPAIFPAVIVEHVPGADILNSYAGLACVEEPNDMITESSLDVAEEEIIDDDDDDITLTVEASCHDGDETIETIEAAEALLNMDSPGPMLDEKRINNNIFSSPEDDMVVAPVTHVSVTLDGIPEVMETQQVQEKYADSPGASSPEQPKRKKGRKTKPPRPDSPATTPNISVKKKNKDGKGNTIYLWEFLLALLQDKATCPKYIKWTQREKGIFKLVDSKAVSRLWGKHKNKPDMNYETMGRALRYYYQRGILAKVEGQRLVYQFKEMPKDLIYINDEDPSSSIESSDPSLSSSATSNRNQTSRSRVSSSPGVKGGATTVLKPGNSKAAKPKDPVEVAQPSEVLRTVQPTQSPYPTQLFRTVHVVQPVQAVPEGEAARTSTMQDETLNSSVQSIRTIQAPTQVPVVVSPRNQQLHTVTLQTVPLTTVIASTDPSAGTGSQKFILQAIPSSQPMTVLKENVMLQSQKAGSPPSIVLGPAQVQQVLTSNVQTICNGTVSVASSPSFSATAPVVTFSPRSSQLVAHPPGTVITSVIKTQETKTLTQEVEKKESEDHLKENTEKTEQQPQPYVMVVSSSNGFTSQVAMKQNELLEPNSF
Sequence of ETV5 (P41161 whole entry): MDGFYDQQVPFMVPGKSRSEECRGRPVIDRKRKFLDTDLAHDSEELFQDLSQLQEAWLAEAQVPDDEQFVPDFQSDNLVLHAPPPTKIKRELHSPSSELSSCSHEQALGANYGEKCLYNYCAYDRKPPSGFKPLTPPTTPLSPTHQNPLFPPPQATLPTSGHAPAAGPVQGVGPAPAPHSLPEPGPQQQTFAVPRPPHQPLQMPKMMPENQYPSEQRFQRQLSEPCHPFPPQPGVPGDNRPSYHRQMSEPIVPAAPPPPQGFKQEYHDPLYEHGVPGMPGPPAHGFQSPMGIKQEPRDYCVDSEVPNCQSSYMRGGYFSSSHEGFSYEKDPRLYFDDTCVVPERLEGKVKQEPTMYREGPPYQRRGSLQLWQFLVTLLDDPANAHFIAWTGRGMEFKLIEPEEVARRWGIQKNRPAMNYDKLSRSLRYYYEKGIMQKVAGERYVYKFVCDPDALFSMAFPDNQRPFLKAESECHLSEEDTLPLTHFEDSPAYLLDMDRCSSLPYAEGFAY
Sequence of ETV1 (P50549 whole entry): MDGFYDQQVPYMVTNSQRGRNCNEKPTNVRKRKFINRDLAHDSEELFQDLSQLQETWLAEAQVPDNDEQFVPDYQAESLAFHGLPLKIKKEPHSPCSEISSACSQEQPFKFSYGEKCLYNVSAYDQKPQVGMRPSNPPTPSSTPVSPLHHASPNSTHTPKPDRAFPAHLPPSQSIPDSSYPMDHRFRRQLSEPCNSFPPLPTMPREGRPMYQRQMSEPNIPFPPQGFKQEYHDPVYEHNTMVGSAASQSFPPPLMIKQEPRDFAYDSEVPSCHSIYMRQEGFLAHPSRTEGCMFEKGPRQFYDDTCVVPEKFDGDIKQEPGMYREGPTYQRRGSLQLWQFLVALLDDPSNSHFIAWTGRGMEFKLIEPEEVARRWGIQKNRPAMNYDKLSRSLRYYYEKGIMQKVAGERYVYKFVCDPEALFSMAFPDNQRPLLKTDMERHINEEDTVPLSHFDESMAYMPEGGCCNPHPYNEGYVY
Sequence of ETV6 (P41212 whole entry): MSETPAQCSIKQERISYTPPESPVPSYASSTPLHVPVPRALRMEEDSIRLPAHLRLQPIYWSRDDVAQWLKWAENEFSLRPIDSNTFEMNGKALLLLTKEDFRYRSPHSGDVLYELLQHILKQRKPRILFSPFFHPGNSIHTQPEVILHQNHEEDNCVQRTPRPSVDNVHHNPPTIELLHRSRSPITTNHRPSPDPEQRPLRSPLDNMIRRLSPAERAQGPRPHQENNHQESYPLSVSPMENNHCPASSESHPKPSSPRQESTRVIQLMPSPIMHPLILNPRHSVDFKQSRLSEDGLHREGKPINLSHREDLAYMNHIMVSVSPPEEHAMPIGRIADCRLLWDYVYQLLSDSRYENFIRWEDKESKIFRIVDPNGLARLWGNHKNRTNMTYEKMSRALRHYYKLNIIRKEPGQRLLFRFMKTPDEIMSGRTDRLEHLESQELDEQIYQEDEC

| Sequence | binding signal [1] | binding signal [2] | binding signal [3] | binding signal [4] | binding signal [5] | binding signal [6] | binding signal [7] | binding signal [8] | binding signal [9] | binding signal [10] | binding signal [11] | binding signal [12] | binding signal [13] | binding signal [14] | binding signal [15] | binding signal [16] | binding signal [17] |
| --- | --- | --- | --- | --- | --- | --- | --- | --- | --- | --- | --- | --- | --- | --- | --- | --- | --- |
| ACTGTA | 1 fold enrichment (6-mer frequency, TF over GST control) | 1.09 fold enrichment (6-mer frequency, TF over GST control) | 1.03 fold enrichment (6-mer frequency, TF over GST control) | 1.08 fold enrichment (6-mer frequency, TF over GST control) | 1.11 fold enrichment (6-mer frequency, TF over GST control) | 1.09 fold enrichment (6-mer frequency, TF over GST control) | 1.04 fold enrichment (6-mer frequency, TF over GST control) | 1 fold enrichment (6-mer frequency, TF over GST control) | 1.08 fold enrichment (6-mer frequency, TF over GST control) | 1.24 fold enrichment (6-mer frequency, TF over GST control) | 1.02 fold enrichment (6-mer frequency, TF over GST control) | 1.01 fold enrichment (6-mer frequency, TF over GST control) | 1.02 fold enrichment (6-mer frequency, TF over GST control) | 1 fold enrichment (6-mer frequency, TF over GST control) | 1.03 fold enrichment (6-mer frequency, TF over GST control) | – | – |
| ACTAGG | 1.03 fold enrichment (6-mer frequency, TF over GST control) | 1.1 fold enrichment (6-mer frequency, TF over GST control) | 1.09 fold enrichment (6-mer frequency, TF over GST control) | 1.08 fold enrichment (6-mer frequency, TF over GST control) | 1.04 fold enrichment (6-mer frequency, TF over GST control) | 1.07 fold enrichment (6-mer frequency, TF over GST control) | – | 1.02 fold enrichment (6-mer frequency, TF over GST control) | 1.03 fold enrichment (6-mer frequency, TF over GST control) | 1.21 fold enrichment (6-mer frequency, TF over GST control) | – | 1.04 fold enrichment (6-mer frequency, TF over GST control) | 1.1 fold enrichment (6-mer frequency, TF over GST control) | 1.03 fold enrichment (6-mer frequency, TF over GST control) | – | 1.03 fold enrichment (6-mer frequency, TF over GST control) | 1.08 fold enrichment (6-mer frequency, TF over GST control) |
